From PubChem BioAssay
Hits are enriched below; roughly 4% of the tested compounds scored in any of these assays.
Mtb UGM inh: blocks M. tuberculosis UGM enzyme | purified UGM, fluorescence polarization probe displacement | AID 504406 | P9WIQ1 | inhibition, % at 10 µM | 0.06% of 320,000 active; in the data active = inhibition above about 10%, passing the limit was not always enough; inconclusive = no clear call, values can overlap the other calls
GDH-TPI inh: inhibits GDH-TPI coupling enzymes, artifact for Mtb FBA screen; AID 588335; GDH-TPI coupled enzyme counterscreen, NADH absorbance; 1.2% of 360,000 active; inhibition, % at 4.8 µM; in the data active = inhibition above about 30%
Mtb FBA inh: inhibitors of M. tuberculosis fructose-bisphosphate aldolase | P9WQA3 | purified M. tuberculosis FBA, fluorescence read-out | inhibition, % at 1 µM | 2.3% of 360,000 active | AID 588726; in the data active = inhibition above about 27%
Mtb betalactam: beta-lactam sensitization of Mtb H37Rv; M. tuberculosis H37Rv growth with meropenem, percent inhibition; 0.27% of 330,000 active; inhibition, % at 25 µM; AID 434955; call rule not given here;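 also: growth measured after seven days incubation then overnight dye step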
Rv3671c inh: Rv3671c (M. tuberculosis) protease inhibition. 0.048% of 320,000 active. inhibition, % at 5.96 µM; in the data active = inhibition above about 38%;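 also: extracellular domain of Rv3671c used as enzyme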
RecA splice inh: blocks M. tuberculosis RecA intein splicing; P9WHJ3; cell-free RecA intein splicing, fluorescence; inhibition, % (no concentration beside the values); 0.75% of 290,000 active; AID 2221; in the data active = inhibition above about 30%; inconclusive = no clear call, values can overlap the other calls
Target sequence (P9WHJ3 whole entry, looked up, canonical isoform): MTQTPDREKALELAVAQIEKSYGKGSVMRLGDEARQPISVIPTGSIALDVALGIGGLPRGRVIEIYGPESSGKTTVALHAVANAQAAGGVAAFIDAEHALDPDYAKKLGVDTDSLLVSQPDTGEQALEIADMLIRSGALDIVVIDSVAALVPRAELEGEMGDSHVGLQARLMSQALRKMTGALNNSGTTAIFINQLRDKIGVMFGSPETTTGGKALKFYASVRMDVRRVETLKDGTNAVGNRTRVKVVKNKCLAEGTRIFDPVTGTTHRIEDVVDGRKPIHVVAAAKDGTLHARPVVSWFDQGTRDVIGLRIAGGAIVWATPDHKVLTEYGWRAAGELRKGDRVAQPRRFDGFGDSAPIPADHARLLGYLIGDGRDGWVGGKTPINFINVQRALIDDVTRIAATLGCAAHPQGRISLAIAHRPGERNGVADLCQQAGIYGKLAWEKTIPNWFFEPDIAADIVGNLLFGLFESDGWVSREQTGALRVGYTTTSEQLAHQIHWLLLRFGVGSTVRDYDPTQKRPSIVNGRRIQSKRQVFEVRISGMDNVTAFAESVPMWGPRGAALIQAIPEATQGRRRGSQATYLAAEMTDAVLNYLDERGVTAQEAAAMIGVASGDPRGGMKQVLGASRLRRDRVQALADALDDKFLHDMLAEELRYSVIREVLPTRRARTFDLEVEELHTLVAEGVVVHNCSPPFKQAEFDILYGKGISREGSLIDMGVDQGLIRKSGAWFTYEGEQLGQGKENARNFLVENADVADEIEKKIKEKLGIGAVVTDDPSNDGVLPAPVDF
Large screens that a line does not name were inactive.

O=C1C=C(Nc2ccccc2)C(=O)c2ccccc21	none
COc1cc(/C=C(\C#N)C(=O)NC2CCCCC2C)ccc1OS(=O)(=O)c1ccc(C)cc1 (stereo not drawn)	RecA splice inh 56
CCOc1ccc(-n2ccc(=O)c(C(=O)Nc3ccc(S(=O)(=O)Nc4nccs4)cc3)n2)cc1	GDH-TPI inh 33
CCn1cc(/C=N/NC(=O)c2ccc(C#N)cc2F)c2ccccc21	none
COc1ccccc1NS(=O)(=O)c1ccc(C)c(NC(=O)c2c(C)noc2C)c1	none (no result: RecA splice inh)
CC(C)Cn1c(CCC(N)=O)nnc1SC(C)C(=O)Nc1ccc2c(c1)OCO2 (stereo not drawn)	none (no result: RecA splice inh)
O=c1c2ccccc2nc2c3ccccc3c(NCc3cccnc3)nn12	none (no result: RecA splice inh)
O=C(CSc1nnc2ccccn12)NC(=O)c1ccccc1Cl	none (no result: RecA splice inh)
Cc1oc2c(CN3CCCC3)c(O)ccc2c(=O)c1-c1ccc(Cl)cc1	Mtb FBA inh 86
O=C(C1CCC(C(=O)N2CCc3ccccc32)CC1)N1CCc2ccccc21 (stereo not drawn)	none
CCOc1ccccc1/C=N/Nc1ccnc(=O)[nH]1	none (no result: Rv3671c inh)
COc1ccc2oc(=O)c(C(=O)Oc3ccc(NC(C)=O)cc3)cc2c1	Mtb FBA inh 31
Cn1c(C=O)c(C#Cc2ccccc2)c2ccccc21	none (no result: RecA splice inh)
N#CCC(=O)N/N=C\c1cccc(OC/C=C/c2ccccc2)c1	none
Nc1nc(=S)c2[nH]c(=S)[nH]c2[nH]1	none (no result: Mtb UGM inh, Mtb betalactam, Rv3671c inh, RecA splice inh)
Cc1cc(/C=C(/C#N)C(=O)O)c(C)n1-c1cccc2ccccc12	GDH-TPI inh 41
COCCNC(=S)N1CCN(S(C)(=O)=O)CC1	none
CCN(CC)CCCNc1oc(-c2ccc(OC)c(OC)c2)nc1C#N	Mtb FBA inh 163.7
O=C(Nc1ccc(N2CCCC(O)C2)cc1)c1snc2c(=O)[nH]cnc12 (stereo not drawn)	none
N#CC1(NC(=O)COC(=O)c2nccnc2N)CCCCC1	Mtb FBA inh 165
COc1ccc(-c2nn(-c3ccccc3)cc2/C=N/NC(=O)c2cccc(S(=O)(=O)Nc3ccccc3Cl)c2)cc1	GDH-TPI inh 32
COc1cccc(-c2c(C(=O)N/N=C/c3ccco3)nnn2-c2nonc2N)c1	GDH-TPI inh 33.0
NS(=O)(=O)c1cccc(NC(=O)/C=C/c2cccs2)c1	none
CCCCC(=O)Nc1ccc2oc(-c3ccncc3)nc2c1	none
Cc1ccc(/C=N/Nc2nc3ccccc3[nH]2)s1	GDH-TPI inh 39.3
O=C1CS/C(=C/C(=O)c2ccccc2)N1	GDH-TPI inh 44
CCCCCCN1C=CC=C/C1=C\C=C(C#N)C#N	Mtb UGM inh 16 (no result: RecA splice inh)
CC(C)NC(=O)NC(=O)CSc1nncs1	none
Cc1cc(N2CCC(C)CC2)nc(-c2ccccc2O)n1	GDH-TPI inh 38
Cc1ccccc1/C=N/Nc1nc2ccccc2[nH]1	Mtb FBA inh 189.3
C=CCNC(=S)Nc1sc2c(c1C(=O)OCC)CC(C(C)C)OC2 (stereo not drawn)	GDH-TPI inh 32 (no result: Mtb UGM inh)
CCC(=O)N(C)CCc1cc2c(c(OC)c1/C=N/NC(=O)[C@H]1C[C@@H]1c1ccccc1)OCO2	none
COc1cccc(Cn2c3ccc(NC(=O)Cc4cc(OC)ccc4OC)cc3c(=O)n2C)c1	Mtb FBA inh 152 (no result: Mtb UGM inh, Mtb betalactam, Rv3671c inh, RecA splice inh)
CC(C)(O)[C@H]1Cc2cc3ccc(=O)oc3cc2O1	Mtb FBA inh active
Cc1ccc(C2=NCCn3nc4cc(C(F)(F)F)ccc4c32)cc1	none (no result: RecA splice inh)
CCCCCNc1nc2ccccc2nc1NS(=O)(=O)c1cccs1	GDH-TPI inh 31
COc1cccc(/C=N/Nc2nc(Nc3ccccc3)nc(-n3nc(C)cc3C)n2)c1O	none
CC(=O)Nc1ccc(C=NNC(=O)c2ccc(NS(=O)(=O)c3cccs3)cc2)cc1	GDH-TPI inh 59 (no result: RecA splice inh)
CN(/C=C/C(=O)C(F)(F)F)Cc1ccccc1	GDH-TPI inh 32
COc1ccc(Cl)cc1CNC[C@H]1O[C@@H](n2ccc(N)nc2=O)[C@H](O)[C@@H]1O	none (no result: Mtb UGM inh, Mtb betalactam, Rv3671c inh, RecA splice inh)
COc1ccc(OC)c(N)c1	none
CN[C@@H](CO)C(=O)NC[C@H]1O[C@@H](n2cc(C)c(=O)[nH]c2=O)C[C@@H]1O	none (no result: Mtb UGM inh, Mtb betalactam, Rv3671c inh, RecA splice inh)
CCC1(C)Cc2ccccc2-c2nc(NCCCO)[nH]c(=O)c21 (stereo not drawn)	Mtb FBA inh 140
CC(=O)N1CCN(S(=O)(=O)c2cccc(C(=O)NNC(=O)Cn3nc(C)cc3C)c2)CC1	Mtb UGM inh 10.4 (no result: RecA splice inh)
O=C(Oc1ccc(Br)cc1C(=S)N1CCCCC1)c1cc([N+](=O)[O-])cc([N+](=O)[O-])c1	RecA splice inh 63.5
Cc1ccc(C(=O)Oc2ccc([N+](=O)[O-])cc2)cc1S(=O)(=O)N1CCCCCC1	RecA splice inh 30.2
CC1(C)N=C(N)N=C(N)N1c1ccc(OCC(=O)N2CCOCC2)c(Cl)c1	none (no result: Mtb UGM inh, Mtb betalactam, Rv3671c inh, RecA splice inh)
CCOc1ccc(-c2c(C(=O)N/N=C/c3ccc(C)o3)nnn2-c2nonc2N)cc1	none
CCOC(=O)Cn1cc(/C=N/NC(=O)CC#N)c2ccccc21	RecA splice inh 52
CC(CC(=O)Nc1ccc2c(c1)c(=O)n(C)n2Cc1ccc(F)cc1)C(F)(F)F (stereo not drawn)	Mtb FBA inh 148 (no result: Mtb UGM inh, Mtb betalactam, Rv3671c inh, RecA splice inh)
Nc1ccc(S(=O)(=O)c2ccc(N3CCOCC3)c(N)c2)cc1	none (no result: Mtb UGM inh, Mtb betalactam, Rv3671c inh, RecA splice inh)
S=c1[nH]nc(-c2ccc3ccccc3n2)o1	GDH-TPI inh 38
CN1CCN(C(=O)CCCN2C(=O)/C(=C/c3ccccc3)SC2=S)CC1	none
Cc1ccccc1Nc1nc(N)[nH]c(=O)c1N=O	none (no result: Mtb UGM inh, GDH-TPI inh, Mtb betalactam, Rv3671c inh, RecA splice inh)
Cc1ccc(NC(=O)CCC(=O)NNC(=O)Nc2cccc(Cl)c2)c(C)c1	none
Clc1ccccc1/C=C/C=N/Nc1nc(N2CCOCC2)nc(N2CCOCC2)n1	GDH-TPI inh 40
COc1cc(Cn2c3ccc(NC(=O)NCCc4ccccc4)cc3c(=O)n2C)ccc1F	Mtb FBA inh 145 (no result: Mtb UGM inh, Mtb betalactam, Rv3671c inh, RecA splice inh)
C[C@H]1[C@H](c2ccccc2)C[C@@H](C(=O)O)C1(C)C	none
CC1=CC(C)(C)NC(=S)N1CCO	none (no result: Mtb UGM inh, Mtb betalactam, Rv3671c inh, RecA splice inh)
CCCn1cnc2c(oc3ccccc32)c1=O	none (no result: Rv3671c inh)
CNc1cncc(-c2ccc(CN(C)C)cc2)n1	Mtb FBA inh active (no result: Mtb UGM inh, Mtb betalactam, Rv3671c inh, RecA splice inh)
CC(=O)c1ccc(N2CCN(C(=O)CCCc3nc4ccccc4s3)CC2)cc1	GDH-TPI inh 31.9 (no result: RecA splice inh)
CC(C)Oc1ccc(CN2CCC2(C)C(=O)NCc2cccc3ccccc23)cc1 (stereo not drawn)	none (no result: Mtb UGM inh, Mtb betalactam, Rv3671c inh, RecA splice inh)
COC(=O)[C@@]1(Cc2ccccc2)[C@H]2C(=O)N(C)C(=O)[C@H]2[C@H]2CN=C(SCc3ccc(C)cc3)N21	none (no result: Mtb UGM inh, Mtb betalactam, Rv3671c inh, RecA splice inh)
O=C1NN=C(c2ccccc2)C1Cc1ccccc1 (stereo not drawn)	none (no result: Mtb UGM inh, Mtb betalactam, Rv3671c inh, RecA splice inh)
Cc1oc(-c2cccs2)nc1CNC[C@H]1O[C@@H](n2cnc3c(N)ncnc32)[C@H](O)[C@@H]1O	none (no result: RecA splice inh)
COC(=O)C1CSC(C(=O)OC)N1C(=O)Nc1ccc(Cl)cc1 (stereo not drawn)	Mtb FBA inh 103
